Assay outcomes as filed in PubChem.
Most compounds without a hit are left out; they make up all but 10% or so of the library.
Six1-Eya2 blk: qHTS Assay for Inhibitors of the Six1/Eya2 Interaction; Homeobox protein SIX1 (Homo sapiens) + Protein phosphatase EYA2 (Homo sapiens), …; AlphaScreen GST-Six1/His-Eya2 binding, biochemical; active compounds read low; activity change, % (test concentration not listed); 360,000 tested, 0.56% active; AID 651725, 2012; in the data active = activity change below about -65%; inconclusive = mostly about -30% to -63%; note: % is set by controls: 0 for no effect and ±100 for the full control effect
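Six1/Eya2 binding was read as AlphaScreen signal after compounds were pinned into GST-Six1 plus His-tagged Eya2 (5X stock 250/500 nM) in pH 8.0 Tris/NaCl/TCEP buffer, beads added, then incubated 1 h, 37 C, dark.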
BAZ2B inh: qHTS Assay for Inhibitors of BAZ2B; Bromodomain adjacent to zinc finger domain protein 2B (Homo sapiens), Q9UIF8; AlphaScreen BAZ2B-H3K14Ac peptide displacement; Potency, µM (doses to about 114 µM), for the others: top-dose activity change, negative = inhibition, hits mostly inhibitors; 360,000 tested, 4.4% active; AID 504333, 2011; note: potency is the fitted concentration of half-maximal effect; % is set by controls: 0 for no effect and ±100 for the full control effect; nearly all actives have a fitted effect of over 60% in size
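Compounds, titrated to a top concentration of 110 uM, were incubated 30 min at room temperature with preformed BAZ2B/acetyl-K14 H3 peptide complex (50 nM each). Proximity signal was measured by AlphaScreen after 20 min with beads.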
JMJD2A Tudor: qHTS Assay for Inhibitors of JMJD2A-Tudor Domain | Lysine-specific demethylase 4A (Homo sapiens), O75164 | AlphaScreen JMJD2A-Tudor / H3K4me3 peptide binding | Potency, µM (doses to about 114 µM), for the others: at the highest dose activity change, negative = inhibition, usual class: inhibitors | 390,000 tested, 4.4% active; note: potency is the fitted concentration of half-maximal effect; % is set by controls: 0 for no effect and ±100 for the full control effect; nearly all actives have a fitted effect of over 50% in size
G9a inh: qHTS Assay for Inhibitors of Histone Lysine Methyltransferase G9a. Histone-lysine N-methyltransferase EHMT2 (Homo sapiens), Q96KQ7. G9a H3K9 monomethylation, AlphaScreen, 2 h. Potency, µM (top dose mostly 102 µM), inactives show at the highest dose activity, negative = inhibition, actives largely listed as inhibitors. 350,000 tested, 8.8% active; note: potency is the fitted concentration of half-maximal effect; % is set by controls: 0 for no effect and ±100 for the full control effect; nearly all actives have a fitted effect of over 75% in size
Target sequence (Q96KQ7 913-1193 limits assumed): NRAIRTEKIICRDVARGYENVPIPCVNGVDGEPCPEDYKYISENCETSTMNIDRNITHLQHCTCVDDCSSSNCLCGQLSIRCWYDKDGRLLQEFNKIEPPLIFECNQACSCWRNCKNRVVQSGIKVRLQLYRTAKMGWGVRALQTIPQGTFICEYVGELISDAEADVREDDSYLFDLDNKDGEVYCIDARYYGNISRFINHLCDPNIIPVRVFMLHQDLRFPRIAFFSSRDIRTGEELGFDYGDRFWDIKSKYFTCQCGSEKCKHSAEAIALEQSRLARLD
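G9a (20 nM) preincubated 15 min RT with compounds, then 500 nM biotinylated H3K9 peptide and 20 uM SAM added; 2 h RT reaction. Monomethyl-H3K9 product detected by AlphaScreen with anti-H3K9me1 antibody, streptavidin donor and anti-rabbit IgG acceptor beads.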
CtBP-E1A blk: qHTS Assay for Inhibitors of the CtBP/E1A Interaction; CtBP / adenovirus E1A interaction (AlphaScreen); AlphaScreen GST-E1A/His-CtBP binding, 1536-well; active compounds read low; activity change, % (test concentration not listed); 340,000 tested, 0.49% active; in the data active = activity change below about -65%; inconclusive = mostly about -30% to -63%; note: % is set by controls: 0 for no effect and ±100 for the full control effect
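Protein mix (5X: 125 nM each GST-E1A, His-CtBP) was incubated with pinned compound 2 h at 37 deg C in dark, in 50 mM Tris pH 8.0 buffer with 300 mM NaCl. Glutathione donor and nickel acceptor beads followed; AlphaScreen signal read after 1 h.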
HP1b chromo inh: HTS for Inhibitors of HP1-beta Chromodomain Interactions with Methylated Histone Tails. Chromobox protein homolog 1 (Homo sapiens), P83916. AlphaScreen HP1-beta / biotin-H3K9me3 peptide binding. Potency, µM (series often up to 114 µM), for the others: top-dose activity change, negative = inhibition, most hits filed as inhibitors. 390,000 tested, 0.56% active. AID 540317, 2011; note: potency is the fitted concentration of half-maximal effect; nearly all actives have a fitted effect of over 70% in size
Target sequence (P83916 whole entry, looked up): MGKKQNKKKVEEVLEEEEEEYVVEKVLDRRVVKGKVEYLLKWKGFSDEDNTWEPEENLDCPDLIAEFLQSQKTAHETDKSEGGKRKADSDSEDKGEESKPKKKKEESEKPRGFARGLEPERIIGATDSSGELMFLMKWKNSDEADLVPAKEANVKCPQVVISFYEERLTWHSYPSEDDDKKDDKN
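HP1-beta protein (50 nM final) preincubated 30 min at room temperature with biotinylated H3(1-18)K9me3 peptide (50 nM) in PBS pH 7.4, 0.01% Tween-20, then compound added for 30 min. AlphaScreen streptavidin donor/nickel chelate acceptor beads (10 ug/mL final), 30 min dark, luminescence read.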
Numbers without * were called inactive; ? = inconclusive; . = no result shown; [ ] = another dose, or the depositor's remark. Unless noted, calls come from the whole dose curve; as a rule, active = well fitted inhibition curve with a large enough effect; inconclusive = small, poorly fitted or top-dose-only effect; inactive = no such curve, though single readings can be large or run the other way.

SMILES | Six1-Eya2 blk | BAZ2B inh | JMJD2A Tudor | G9a inh | CtBP-E1A blk | HP1b chromo inh
Cc1ccc(NS(=O)(=O)c2cccc(C(=O)O)c2)cc1C | . | . | -11% | . | . | .
COCCN=c1scc(-c2cccs2)n1/N=C/c1ccc(O)c(O)c1O | -27 | 35µM* | 8.9µM* | 5.6µM* | . | ?
Cc1ccc([N+](=O)[O-])cc1S(=O)(=O)NCCc1c(C)[nH]c2c(C)cccc12 | -7 | -1% | -10% | 29% | 4 | ?
COc1ccc(CC(=O)Nc2nc(-c3ccc(F)c(F)c3)cs2)cc1 | 9 | 10% | -8% | -13% | 2 | 6%
NC(=O)c1ccsc1NC(=O)COC(=O)/C=C/c1ccc([N+](=O)[O-])cc1 | -7 | -7% | ? | . | -17 | 0%
O=[N+]([O-])c1c(NCCO)cc(N2CCCCCC2)c2nonc12 | 3 | -23% | -23% | 13% | . | 9%
C=C1C(n2cnc3c(=O)[nH]c(N)nc32)C[C@H](O)[C@H]1CO (stereo partly specified) | . | . | . | -36%[12.7 µM] | . | .
CCOC(=O)c1cccc(NC(=O)c2cc3c(=O)n(Cc4ccccc4)ccc3nc2C)c1 | . | -2% | -17% | 4%[59 µM] | . | 57%
Cc1ccc(NC(=O)c2ccc(F)c(S(=O)(=O)NCCc3ccccc3)c2)cc1F | . | 2% | -29% | -23%[59 µM] | . | 21%
N#CC1=C(N)Oc2ccc3ccccc3c2C1c1cccnc1 (stereo unspecified) | -5 | -38% | -18% | 45µM* | . | 31%
O=C(COC(=O)/C=C/c1ccco1)NCc1ccc(Cl)cc1 | 0 | -5% | -5% | 7.9µM* | 3 | 22%
COc1cc(OC)cc(C(=O)NCc2n[nH]c(=S)n2-c2ccccc2)c1 | 0 | 10% | 7.9µM* | 7%[0.0925 µM] | 0 | 18%
COc1cccc(N2CCN(c3ncnc4c3[nH]c3ccc(F)cc34)CC2C)c1 (stereo unspecified) | ? | ? | ? | 18µM* | -27 | ?
Cc1ccc(CCNc2ncnc3onc(C)c23)cc1 | . | 14%[57.1 µM] | 11% | 10%[59 µM] | . | 41%
CCCCCCCCSc1nnc2[nH]c(=O)cc(N)n12 | 30 | -19% | 11µM* | -9% | 2 | -17%
COc1ccccc1Nc1ccc(S(=O)(=O)N2CCCCC2)cc1[N+](=O)[O-] | ? | 8.9µM* | 10µM* | ? | -25 | ?
Cc1c(C)n(C)c2ccc(C(=O)NCc3cccc(F)c3)cc12 | . | ? | ? | ? | . | 0%
O=C1Nc2ccc(C(=O)O)c(O)c2C1=O | -15 | . | 56µM* | . | -1 | -1%
Cc1cccc(-n2nc3c(c2NC(=O)c2ccc(Br)o2)CSC3)c1 | -4 | -35% | -13% | 40µM* | -4 | 32%
COc1ccc(-n2nc(C(=O)N3CCN(c4cccc(C)c4)C(C)C3)c3c4ccccc4n(C)c3c2=O)cc1Cl (stereo unspecified) | . | . | -23% | -46%[59 µM] | . | 2%
CNC(=S)N(CCc1c(C)[nH]c2ccccc12)Cc1ccco1 | -8 | ? | ? | 50µM* | -4 | ?
CC(=O)[C@@]1(O)CC[C@H]2[C@H]3C[C@@H](C)C4=CC(=O)C=C[C@]4(C)[C@@]3(F)[C@@H](O)C[C@]21C | . | . | . | -1%[21.5 µM] | . | .
COc1cccc(-n2c(-c3ccco3)nc3c(cnn3-c3ccc(C)cc3)c2=O)c1 | . | . | -29% | -16%[59 µM] | . | -3%
Cn1c(SCC(=O)NCCc2ccccc2)nnc1-c1ccncc1 | 5 | . | -22%[57.1 µM] | ? | 7 | 52%
COc1ccc(CC(=O)NCC(c2cccs2)S(=O)(=O)c2ccc(C)cc2)cc1 (stereo unspecified) | . | -15% | -6% | -6%[59 µM] | . | 18%
SMILES | Six1-Eya2 blk | BAZ2B inh | JMJD2A Tudor | G9a inh | CtBP-E1A blk | HP1b chromo inh
N#Cc1nc(Nc2ccc(C(F)(F)F)cc2)nc(NC2CCCC2)n1 | . | . | -12% | . | . | .
COc1ccc(C)cc1S(=O)(=O)Nc1cccc(-c2ccc(N3CCCCCC3)nn2)c1 | -8 | -13% | 16µM* | 10%[0.501 µM] | -21 | 4%
Cc1ccc(Nc2nnc(SCC(=O)NC3CCCc4ccccc43)s2)cc1 (stereo unspecified) | -16 | 11% | -14% | 79µM* | -10 | 13%
O=C(CSc1ccc([N+](=O)[O-])cn1)Nc1ccc2c(c1)OCO2 | 2 | ? | -23% | 45µM* | -2 | -11%
COc1ccc(OC)c(NCc2cccn2-c2nnc(N3CCCCC3)s2)c1 | . | -37%[57.1 µM] | 50µM* | 8.9µM* | . | ?
COc1ccc(OCC(=O)Nc2nnc(S(=O)(=O)N3CCc4ccccc43)s2)cc1 | . | -23% | -10% | 0%[59 µM] | . | 32%
NC(=O)NC(=O)CSc1nnc(-c2ccc(Cl)cc2)n1CC1CCCO1 (stereo unspecified) | 10 | 1% | -9% | -5% | . | 36%
O=C(C[n+]1ccc(C(=O)N/N=C/c2ccc(Br)cc2)cc1)c1ccccc1 | 11 | -10% | -15% | 7.9µM* | 0 | 29%
Cc1cc(-c2nnc(SCC(=O)Nc3cccc(Cl)c3)n2N)n[nH]1 | -1 | 56µM* | -2% | 3% | -1 | 45%
CCOc1ccc(NC(=O)c2cc(=O)c3cc(CC)ccc3o2)cc1 | . | -7% | -25% | -6%[59 µM] | . | 21%
O=[N+]([O-])/C(C(Cl)=C(Cl)Cl)=C(/Sc1ccccc1)N1CCCCC1 | 10 | 35µM* | ? | . | 15 | -36%
CC(C)N(C(C)C)S(=O)(=O)c1ccc(NC(=O)c2cnccn2)cc1 | 0 | -6% | ? | -2%[0.501 µM] | -2 | 27%
O=C1CC(N2CCN(c3ccc(F)cc3)CC2)C(=O)N1c1ccc(F)cc1 (stereo unspecified) | -5 | -5% | -3% | . | 0 | 38%
Cc1c(NC(=S)NC(=O)COc2ccccc2)c(=O)n(-c2ccccc2)n1C | 5 | 7% | -13% | 21%[59 µM] | 0 | -3%
O=C(O)COc1ccccc1/C=N/n1c(C2CCCCC2)n[nH]c1=S | 1 | -5% | 25µM* | 8.9µM* | -1 | 1%
Cc1c(C)c2c(cc(C)c3c(-c4ccccc4)coc32)oc1=O | . | -4% | -11% | -27%[59 µM] | . | 5%
